High-throughput results (PubChem BioAssay)
Tau fibril ThT: qHTS for Inhibitors of Tau Fibril Formation, Thioflavin T Binding. Microtubule-associated protein tau (Homo sapiens), P10636. recombinant tau K18 P301L, heparin-induced fibrillization, ThT fluorescence. Potency, µM (highest dose often 57.4 µM), for inactives: at the top dose activity, negative = inhibition, hits mostly inhibitors. actives 2.1% (n = 270,000); also: potency is read from the fitted curve at half-maximal effect; nearly all actives have a fitted effect of over 55% in size
Target sequence (P10636 561-689 P618L limits assumed): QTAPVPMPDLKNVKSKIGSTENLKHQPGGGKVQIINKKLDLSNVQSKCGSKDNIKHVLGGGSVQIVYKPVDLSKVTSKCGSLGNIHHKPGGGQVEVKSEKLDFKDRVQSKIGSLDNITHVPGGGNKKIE
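In this qHTS, human K18 P301L tau is incubated with compound and heparin for 6 hr at 37 C, and Thioflavin T fluorescence then reports fibril load.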
Sfp PPTase inh: qHTS Assay for Inhibitors of Bacillus subtilis Sfp phosphopantetheinyl transferase (PPTase); 4'-phosphopantetheinyl transferase ffp (Bacillus subtilis), Q9F4F7; actives 3.5% (n = 310,000); Potency, µM, for the others: largest response in the series, negative = inhibition, hits mostly inhibitors; Biochemical Sfp PPTase activity, qHTS;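 also: the enzyme is Sfp with the accession as filed and its product quenches rhodamine fluorescence; potency is read from the fitted curve at half-maximal effect; 0% = enzyme reaction without inhibitor and -100% = no enzyme wells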
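Reaction rates are the 30-min fluorescence difference (ex 525, em 598 nm) in wells containing 15 nM Sfp, 5 uM rhodamine-CoA and 12.5 uM BHQ-2-YbbR at pH 7.6 with 10 mM MgCl2.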
Tau FP inhib: qHTS for Inhibitors of Tau Fibril Formation, Fluorescence Polarization; Potency, µM (doses to about 57.7 µM), for inactives: top-dose activity, negative = inhibition, hits mostly inhibitors; actives 0.39% (n = 280,000); Microtubule-associated protein tau (Homo sapiens), P10636; K18 P301L tau heparin fibrillization, Alexa594 FP, 6 h; AID 1468, 2008; also: potency is read from the fitted curve at half-maximal effect; nearly all actives have a fitted effect of over 55% in size
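FP of Alexa 594-tau after heparin (20 uM) induction. Substrate: human K18 P301L, 15 uM unlabeled, 0.24 uM labeled. Buffer 100 mM sodium acetate pH 7. 6 hr, 37 C.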
Tau fluor cs: Counterscreen qHTS for Inhibitors of Tau Fibril Formation, Fluorescence Polarization; actives 0.93% (n = 280,000); tau K18 P301L (four-repeat tau fragment) Alexa594 fluorescence, heparin fibrillization; Potency, µM (top dose mostly 57.7 µM), inactives show top-dose activity change, negative = decrease; also: potency is read from the fitted curve at half-maximal effect; nearly all actives have a fitted effect of over 55% in size
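Human K18 P301L tau (15 uM unlabeled plus 0.24 uM Alexa 594-labeled, final) in 100 mM sodium acetate pH 7 was mixed with compound and 20 uM heparin and incubated 6 hr at 37 C.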
FBPA coupling cs: qHTS Assay for Inhibitors of Fructose-1,6-bisphosphate Aldolase from Giardia Lamblia: Coupling assay counterscreen | activity change, negative = inhibition, % at 58.2 µM, hits read low | coupling enzyme system counterscreen, AmpLite Red fluorescence | AID 2472, 2010 | actives 0.67% (n = 290,000); in the data active = activity change below about -30%
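Coupling enzymes only (glyceraldehyde-3-phosphate) + compound, at 57.5 uM final, 10 min RT; add substrate/coupling/AmpLite Red mix, 20 min RT; fluorescence ex 525/em 598 nm. Actives flag coupling-system interference.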
G9a block: qHTS Assay for Inhibitors of Histone Lysine Methyltransferase G9a; Histone-lysine N-methyltransferase EHMT2 (Homo sapiens), Q96KQ7; actives 8.8% (n = 350,000); G9a H3K9 monomethylation, AlphaScreen, 2 h; Potency, µM (highest dose often 102 µM), for inactives: top-dose activity, negative = inhibition, actives largely listed as inhibitors; also: potency is read from the fitted curve at half-maximal effect; nearly all actives have a fitted effect of over 75% in size
Target sequence (Q96KQ7 913-1193 limits assumed): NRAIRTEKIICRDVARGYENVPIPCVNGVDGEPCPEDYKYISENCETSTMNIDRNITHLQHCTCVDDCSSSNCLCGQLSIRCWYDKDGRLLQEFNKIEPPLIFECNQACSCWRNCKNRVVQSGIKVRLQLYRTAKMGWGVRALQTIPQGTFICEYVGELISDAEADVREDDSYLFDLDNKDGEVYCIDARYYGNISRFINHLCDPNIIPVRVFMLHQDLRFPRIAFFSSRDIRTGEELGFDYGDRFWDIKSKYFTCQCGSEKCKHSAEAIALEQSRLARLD
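Step 1: enzyme (final 20 nM) with compound, 15 min RT. Step 2: substrate peptide 500 nM and SAM 20 uM, 2 h RT. Step 3: anti-H3K9me1 antibody and AlphaScreen beads, 10 min, then plate read.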
Numbers without * were called inactive; ? = inconclusive; nt = not tested or not shown; [ ] = another dose, or the depositor's remark. Most compounds without a hit are left out; they make up all but 11% or so of the library. Unless noted, calls follow the shape of the dose curve; as a rule, active = well fitted curve in the direction sought with a large enough effect; inconclusive = small, poorly fitted or top-dose-only effect, or another doubt; inactive = no such curve, though single readings can be large; an effect the other way counts as inactive or inconclusive. Unless noted, % is scaled to controls: 0 for no effect and ±100 for the full control effect.

SMILES	Tau fibril ThT	Sfp PPTase inh	Tau FP inhib	Tau fluor cs	FBPA coupling cs	G9a block
NC(N)=Nc1nc(CSCC/C(N)=N\S(N)(=O)=O)cs1	-4%	-16%	3%	-4%	0	0%[2.33 µM]
CCN(CC)S(=O)(=O)c1cccc(C(=O)N/N=C/c2ccc(N3CCOCC3)cc2)c1	-17%	8%	7%	-18%	1	-4%
CSc1ncc(CN2CCCC(C(=O)Nc3ccc(-c4ccco4)cc3)C2)cn1 (centres undefined)	nt	14µM*	nt	nt	-1	10µM*
Nn1c(-c2ccccc2)cc(-c2ccccc2)cc1=O	nt	nt	nt	nt	nt	61%[2.33 µM]
CCOC(=O)CSc1nc(N)c(C#N)c(-c2ccc(OC)cc2)c1C#N	-3%	-12%	?	-7%	3	50µM*
Cc1cc(C)n2nc(C(=O)OCC(=O)c3ccc(F)cc3)nc2n1	nt	nt	nt	nt	nt	56µM*
O=c1cc(N2CCCCC2)c(-c2ccccc2)nn1Cc1ccc(Cl)cc1Cl	-14%	?	-4%	-3%	-5	nt
CC(C)(C)c1cc(CCC(=O)NNC(=O)c2ccco2)cc(C(C)(C)C)c1O	-9%	-12%	9%	-13%	1	24%[59 µM]
CC(=O)/C(N=Nc1ccc2c(c1)OCO2)=C(\C)O	3.5µM*	-21%	5%	-14%	-1	3%[59 µM]
CCN(CC(=O)NCc1cccs1)C(=O)c1cc(S(=O)(=O)NCc2ccccc2)ccc1C	nt	nt	nt	nt	nt	-5%
COc1ccc2[nH]c3c(=O)n(CCCCC(=O)NCCN4CCCC4)c(=S)[nH]c3c2c1	?	79µM*	-3%	?	-9	?
O=C(N/N=C/c1ccc(N2CCOCC2)s1)c1ccccc1Br	?	35µM*	3%	-12%	-3	?
Cc1ccc(-c2nnn3c2nc(N2CCC(C)CC2)c2ccccc23)cc1	-6%	nt	-5%	-15%	nt	56%[59 µM]
COCCn1c(=O)c(-c2ccc(Cl)cc2)nc2cnc(Nc3ccccc3)nc21	nt	22%	nt	nt	3	-4%[0.501 µM]
O=C(O)c1ccc(COc2ccc3ccccc3c2/C=C2/NC(=O)N(Cc3ccc(F)cc3)C2=O)cc1	?	71µM*	2%	-5%	-14	?
C=CCSc1nnc2nc3[nH]c4c(C)cccc4c3nn12	16µM*	-6%	8%	-15%	7	-11%[59 µM]
CC1CCN(c2ccc(-c3nc(C(C)C)no3)cc2[N+](=O)[O-])CC1	-11%	nt	13%	-6%	nt	-32%[59 µM]
CCc1cc(-c2n[nH]c(CCC(=O)O)c2-c2nc3ccccc3n2C)c(O)cc1O	-12%	0%	1%	-8%	-7	7.1µM*
O=C(Nc1ccccc1)Nc1nnc(/C=C/c2ccccc2Cl)s1	-1%	16%	?	?	3	1%
CCCCCC(=O)NCc1c(C(F)(F)F)nn(C)c1N1CCOCC1	-9%	4%	6%	4%	4	16%[59 µM]
CCc1ccc[n+](-c2[nH]c(=O)sc2/C=N/N=C(\[O-])CCn2c3ccccc3c3ccccc32)c1	16µM*	-24%	4%	?	-2	45µM*
Cc1ccc(S(=O)(=O)N(CCc2ccccc2)CC(=O)Nc2ccc(Br)cc2)cc1	2%	nt	-19%	?	nt	43%[59 µM]
CCS(=O)(=O)N1CCC(C(=O)NCc2ccc(OC)cc2)CC1	-6%	9%	-11%	-14%	0	-5%
COc1ccccc1N1CCN(/N=C/c2cccc(OC)c2O)CC1	-5%	-8%	5%	-4%	3	-3%
Nc1cccc(Oc2c(F)c(F)c(Oc3cccc(N)c3)c(F)c2F)c1	?	14%	?	6.3µM*[quencher]	-1	-33%
SMILES	Tau fibril ThT	Sfp PPTase inh	Tau FP inhib	Tau fluor cs	FBPA coupling cs	G9a block
COc1ccc(CCn2c(=O)c3cccnc3n(CC(=O)Nc3ccc(C)c(F)c3)c2=O)cc1OC	5%	nt	-14%	?	nt	-1%[59 µM]
O=C(C1CCCO1)N1CCN(C(c2ccccc2)c2ccccc2)CC1 (centres undefined)	-10%	-6%	6%	-1%	5	8.9µM*
COc1ccc(C2=NO[C@@H]3C(=O)N(c4c(C)cccc4C)C(=O)[C@H]23)cc1OC	0%	9%	-7%	-8%	-1	50µM*
O=C(Oc1oc(-c2ccco2)nc1C=Nc1ccccc1)c1ccco1	?	11µM*	?	-16%	0	?
CCOC(=O)c1c(S(=O)(=O)NCCCc2ccco2)c(C)n(C)c1C	nt	-18%	nt	nt	0	45µM*
COC(=O)Cn1cc(/C=C/c2cc[n+](C)cc2)c2ccccc21	nt	7%	nt	nt	-24	45µM*
Clc1nnc(NN=C2CCCC2)c2ccccc12	25µM*	50µM*	-12%	?	0	-3%
COc1ccc(C2/C(=C(/O)c3ccc(C)cc3)C(=O)C(=O)N2C)cc1 (centres undefined)	-18%	11%	2%	-3%	-2	?
O=C(Nc1cccc(NC(=O)c2cccs2)c1)c1ccc([N+](=O)[O-])o1	nt	2%	14%	32µM*[quencher]	2	-16%
Cc1cccc(Cn2cc(S(=O)(=O)c3ccccc3)c(=O)c3cc(F)c(N4CCOCC4)cc32)c1	-8%	nt	2%	-13%	nt	0%[59 µM]
COc1ccc(/C=C/C(=O)NC(=S)Nc2ccc(S(=O)(=O)Nc3ccc(OC)nn3)cc2)cc1	?	2%	1%	-14%	3	?
CN1CCN(C(=S)c2cn(Cc3ccc(F)cc3)c3ccccc23)CC1	-9%	15%	0%	-18%	-1	45µM*
CSc1nc2nc3c(cc2c(=O)n1-c1ccccc1)COC(C)(C)C3	-6%	4%	-5%	-3%	-10	50µM*
O=C1CSC(c2ccco2)N1 (centres undefined)	0%	-3%	-1%	-2%	2	79µM*
CC1=NN(C(N)=S)C(=O)C1N=Nc1ccc(O)cc1 (centres undefined)	13µM*	14µM*	-10%	-17%	-1	?
Cc1ccc(NC(=O)CCN2CCC(C(N)=O)CC2)cc1	nt	15%	nt	nt	4	25%[0.501 µM]
Cc1nc2sccn2c1-c1csc(NCc2ccccc2)n1	?	-16%	-13%	?	-4	?
Cc1n[nH]c(=S)n1/N=C/c1c(O)ccc2ccccc12	nt	63µM*	nt	nt	0	nt
CCOCCCNC(=O)C1CCCN(Cc2nc(-c3ccc(CC)cc3)oc2C)C1 (centres undefined)	-4%	nt	-2%	-3%	nt	-12%[59 µM]
O=C(CN1CCN(c2ccccc2F)CC1)c1ccc2cc[nH]c2c1	?	-11%	-1%	-14%	0	25µM*
